Here are results for 38 compounds from PubChem BioAssay (NCI).

The panel holds about 83,000 compounds, 20% with a hit somewhere; the sample as a whole holds those more often.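 Single-dose data. Exposure time 48 hours. Values below 10 considered active.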 Activity calls are given as the source filed them.

This assay deals with RXF 393 renal. Kind of assay: NCI-60 one-dose screen, 48 h (100 = growth as untreated, 0 = no growth, -100 = all killed). The note with it: 10 µM unless noted.
Take `COc1cc2[nH]c(C(=O)c3cc(OC)c(OC)c(OC)c3)c(N)c2cc1C#CC1CC1`: the growth is 19.6% (inactive).

Regarding `COc1cc2c(cc1OC)C(=O)/C(=C/c1cc(-c3ccc4c(c3)OCO4)n[nH]1)C2`, the growth was -39.8% (active). Turning to `NS(=O)(=O)c1ccc(CCNC(=O)/C=C/c2ccc(Cl)cc2)cc1`, the growth was 122% (inactive). To `C/C(=N/NC(N)=S)C(=O)O` belongs 116% (inactive). Take `Cc1ccc(-c2ccc(Nc3ccccc3)nn2)cc1S(N)(=O)=O`: the growth was 91.8% (inactive).

As to `CCC(c1ccc(OC)cc1)C(CC)c1ccc(O)c(CN2CCCCC2)c1` (stereo not drawn), the growth was 53.7% (inactive). To `COc1cc(-c2cc(-c3nc4ccc(F)cc4[nH]3)[nH]n2)cc(OC)c1OC` belongs 36.5% (inactive). For `COc1cccc(NC(=O)c2sc3nc4c(cc3c2N)C(=O)CCC4)c1` the value was 41% (inactive). Regarding `NC1(N)C=CC2=C(C=C1)C1(N)C3=C(C=CC(N)(N)C=C3)N2C2(N)C3=C(C=CC(N)(N)C=C3)N1C1=C2C=CC(N)(N)C=C1`, the growth was 104% (inactive).

In the case of `COc1ccc(-c2nc3ccccn3c2-c2nc3ccc(Cl)cc3[nH]2)cc1`, the growth was 95.8% (inactive). For `O=c1c(CNc2ccc(S(=O)(=O)Nc3nccs3)cc2)coc2ccccc12` the value was 103% (inactive).

Take `CN1CCN(c2nc(-c3cccc4ccccc34)nc3sc4c(c23)CCCCCC4)CC1`: the growth was 60.9% (inactive). To `COc1ccc2nc(-c3cc(-c4cc(OC)c(OC)c(OC)c4)n[nH]3)[nH]c2c1` belongs 45.8% (inactive). For `COc1cccc(-c2nn(-c3ccccc3)cc2-c2ccnc(NCCNS(=O)(=O)c3ccc(Cl)cc3)c2)c1` the value was 29.8% (inactive). To `O=S(=O)(NCCNc1cc(-c2cn(-c3ccccc3)nc2-c2cccc(O)c2)ccn1)c1ccc(C(F)(F)F)cc1` belongs 40.5% (inactive); to `Cc1cc(C)c(NC(=O)c2sc3nc4c(cc3c2N)CCCC4)c(C)c1`, 57.9% (inactive). As to `C/C(=N\Nc1cc(C)c2ccccc2n1)c1ccccn1`, the growth is -77.4% (active). For `C=C1C(=O)O[C@H]2[C@H]1CC/C(Cn1cc(-c3ccc(OC)cc3)nn1)=C\CC[C@@]1(C)O[C@@H]21`, the growth was -63.6% (active). For `COC(=O)[C@]12CC[C@@H](C)[C@H](C)[C@@H]1C1=CC[C@@H]3[C@@]4(C)C[C@@H](OC(C)=O)[C@H](OC(C)=O)[C@@](C)(COC(C)=O)[C@@H]4[C@H](O)C[C@@]3(C)[C@]1(C)CC2` the value was -22.1% (active); for `COc1cccc(-c2nn(-c3ccccc3)cc2-c2ccnc(NCCCNS(=O)(=O)c3ccc(Cl)cc3)c2)c1`, 46.4% (inactive). `O=c1c(CNc2ccc(S(=O)(=O)Nc3ncccn3)cc2)coc2ccccc12`: the growth is 103% (inactive). To `COc1ccc(-c2cc(/C=C/C(=O)c3ccc(OC)c(OC)c3)[nH]n2)cc1` belongs 8.62% (active); to `C#Cc1cc2c(N)c(C(=O)c3cc(OC)c(OC)c(OC)c3)[nH]c2cc1OC`, -5.3% (active); to `O=S(=O)(NCCNc1cc(-c2cn(-c3ccccc3)nc2-c2cccc(O)c2)ccn1)c1ccc(F)cc1`, 35% (inactive). For the compound `c1ccc2[nH]c(-c3cc(-c4ccc5c(c4)OCO5)n[nH]3)nc2c1`, the growth is 59.6% (inactive). For `COc1cccc(-c2nn(-c3ccccc3)cc2-c2ccnc(NCCCNS(=O)(=O)c3cccc(F)c3)c2)c1` the value was 15.8% (inactive); for `COc1cc(-c2cc(-c3nc4cc(Cl)c(Cl)cc4[nH]3)[nH]n2)cc(OC)c1OC`, 70.6% (inactive). For `Oc1cc(/C=C/c2nc(N3CCOCC3)c3cc(Cl)c(Cl)cc3n2)cc(O)c1O` the value was 98.8% (inactive). To `Cc1cc(Nc2ccc(F)cc2)nc(N2CCN(c3ccnc4cc(Cl)ccc34)CC2)n1` belongs 38.9% (inactive); to `COc1ccc(/C=C/C(=O)NCC(C)O)cc1` (stereo not drawn), 90.7% (inactive). `COc1ccc(-c2cc(/C=C/C(=O)c3ccc(N)cc3)[nH]n2)cc1`: the growth is 20% (inactive). To `CSc1ccc(N(C)c2nc(C)nc3c2CCC3)cc1` belongs 44.7% (inactive).

As for `OCCNc1nc(Nc2ccc(Cl)c(Cl)c2)nc2ccccc12`, the growth is 16.8% (inactive).

On to `COc1cc(-c2cc(-c3nc4ccccc4[nH]3)[nH]n2)cc(OC)c1OC`, for which the growth was 49.2% (inactive). Take `O=C1CCN2C(=O)Nc3ccccc3C2C1` (stereo not drawn): the growth was 112% (inactive).

As for `Cc1[c-]onc1C.Cc1[c-]onc1C.[Ag].[Ag].[NH-]S(=O)(=O)c1ccc(N=Nc2cc(N=Nc3ccc(S([NH-])(=O)=O)cc3)c3c(NC(=O)C(Cl)Cl)cccc3c2OC(=O)C(Cl)Cl)cc1`, the growth is 89.2% (inactive). For `Clc1ccc(Cn2cc(-c3nc4ccc(Br)nc4n3Cc3ccc(Cl)cc3)c3cccnc32)cc1`, the growth is 83% (inactive). As to `COC(=O)[C@]12CC[C@@H](C)[C@H](C)[C@@H]1C1=CC[C@@H]3[C@@]4(C)C[C@@H](OC(C)=O)[C@H](O)[C@@](C)(COC(C)=O)[C@@H]4[C@H](O)C[C@@]3(C)[C@]1(C)CC2`, the growth was -79.2% (active).
